Test results from PubChem BioAssay AID2685 (National Center for Advancing Translational Sciences (NCATS), 2010).
Out of some 320,000 compounds screened, about 2,100 (0.66%) were called active. Roughly 53% stayed inconclusive and do not appear here. The call rests on the fitted dose curve; in most records, active means well fitted inhibition curve with a large enough effect in the signal ratio, with a control signal flat (not every such curve was filed as active); inconclusive means small, poorly fitted or top-dose-only effect, or effect the other way, or a change in a side signal; inactive means flat fitted curve, though single readings scatter; the % refers to the signal ratio. What follows is part of a selection rich in actives, with near analogues and random picks from the rest.

Experiment: qHTS Assay for Lipid Storage Modulators in Drosophila S3 Cells;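 on cell number change: cells counted by Cell Tracker Red CMTPX staining in the red channel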; on lipid storage change, negative = inhibition: on the % scale 0 is the no-effect control and ±100 the full control effect
Details: BODIPY lipid droplet fluorescence, 18-24 h, cells fed with added oleic acid; cell number change: measured here: cell count max response; series mostly up to 46.1 µM; lipid storage change, negative = inhibition: at the top concentration
From the text: NIH Molecular Libraries Probe Production Centers Network [MLPCN] NIH Chemical Genomics Center [NCGC] MLPCN Grant: 1 R03 MH085686-01 Assay Submitter (PI): Beller, Mathias; Max-Planck-Institut fur Biophysikalische Chemie NCGC Assay Overview: Storing lipids as a reservoir for energy or the anabolism of elementary metabolites is a common feature of probably all cells and is conserved from bacteria to humans. The universal cellular lipid storage organelle is the so-called lipid storage droplet (LD). Although ubiquitous, LDs share a simple structure composed of a hydrophobic core that harbors the storage lipids, which is shielded by a droplet-specific phospholipid monolayer to which proteins are attached. The current model of LD biogenesis involves an incorporation of the lipid core into the membrane leaflets of the endoplasmic reticulum (ER) followed by a subsequent budding-like maturation of a LD, which ultimately pinches off. Once released, LD volume can increase by localized lipogenesis or fusion of existing droplet. Storage lipids are re-mobilized enzymatically by lipase activity. Lipase regulation in the adipocyte is heavily studied and involves multiple components including catecholamine signaling, the LD-associated proteins Perilipin and comparative gene identification (CGI-58) and at least two lipases named hormone sensitive lipase (HSL) and adipocyte triglyceride lipase (ATGL). LD regulation outside of the adipocyte is poorly understood and only few components are known. However, there is an urgent need to learn more about ectopic fat depots as mislocalized storage of lipids, for example in the liver or muscle, is an eminent health problem associated with insulin resistance or the metabolic syndrome. We developed a laser-scanning cytometer assay to enable 1,536-well screening and combined the results of the small molecules screen with an RNAi database based on lipid storage.
Triacsin C (Sigma-Aldrich T-4540), an inhibitor of long-chain fatty acyl CoA synthetase that blocks synthesis of triglycerides, was used as a positive control for lipid under-storage. A total of 23 nL of compound solution of different concentrations were transferred to the assay plates using a Kalypsys pin tool equipped with a 1,536-pin array containing 10-nL slotted pins (FP1S10, 0.457-mm diameter, 50.8 mm long; V&P Scientific). One microliter of oleic acid (400 uM) was added, and the plate was lidded with stainless steel rubber gasket lined lids containing pinholes. […] Fluorescence was detected by excitation of the fluorophores with a 488-nm laser on an Acumen Explorer (TTP Lab Tech). The total intensity in channel 2 (500-530 nm) reflected lipid droplet accumulation. Cells were detected using channel 3 (575-640 nm) with 5-um width and 100-um depth filters. The ratio of the number of objects in PMT channel 2 over the number of objects in PMT channel 3 was also calculated. Percent activity was computed relative to an internal control (100% inhibited lipid droplet deposition due to the presence of 20 uM Triacsin C), which was added to 32 wells/plate.
Potency means the concentration at half of the fitted maximal effect.

Row | Structure (SMILES) | lipid storage change, negative = inhibition | cell number change [%] | Potency | outcome
1 | COC(=O)c1cccc(NC(=O)C(C)(C)C)c1 | -0.0627% (inactive) | -0.276 | – | –
2 | O=C(Nc1cccc(S(=O)(=O)N2CCCCC2)c1)c1ccccn1 | 0.112% (inactive) | 20.1 | – | –
3 | Fc1ccc(CNn2cnnc2SCc2ccc(F)cc2)cc1 | 5.62% (inactive) | 9.34 | – | –
4 | CCOC(=O)N1CCN(C(=O)C2CCN(S(=O)(=O)N3CCC4(CC3)OCCO4)CC2)CC1 | – | – | – | inactive
5 | CCCCNC(=O)[C@]1(C)CCC[C@@]2(C)C3CC[C@@]4(C)C[C@]3(CCC21)CC4=O (some centres undefined) | – | -24.2 | 0.651 µM (active) | –
6 | O=C(O)CCC(=O)N1CCc2cc(S(=O)(=O)NCc3ccc(Cl)cc3)ccc21 | 2.28% (inactive) | – | – | –
7 | CCOC(=O)/C(=N\Nc1cccc(Cl)c1)Sc1nnc(-c2ccc(OC)cc2)n1C | 13.8% (inactive) | 1.18 | – | –
8 | NC1=NC(=O)C(CC(=O)c2ccc(Cl)cc2)S1 (centres undefined) | 3.54% (inactive) | -1.82 | – | –
9 | Cc1nc(NC2=NCN(CCCN3CCOCC3)CN2)nc2c(C)cccc12 | – | – | – | inactive
10 | O=C(CN1C(=O)/C(=C/c2cccc(Br)c2)SC1=S)NCCCN1CCOCC1 | -12% (inactive) | – | – | –
11 | Cc1ccc(OCCOC(=O)c2cc(S(=O)(=O)N3CCCCC3)ccc2N2CCOCC2)cc1 | – | -27 | 5.17 µM (active) | –
12 | CCN(CC)C(=O)C1CCN(S(=O)(=O)c2ccc(-n3cnnn3)cc2)CC1 | -3.69% (inactive) | 1.39 | – | –
13 | Cc1nc([N+](=O)[O-])cn1-c1ccc(N)cc1 | -3.85% (inactive) | -2.93 | – | –
14 | CN(C)S(=O)(=O)c1ccc(NC(=O)C2CC(=O)N(Cc3ccccc3)C2)cc1 (centres undefined) | 0.189% (inactive) | -10.9 | – | –
15 | c1ccc(-c2csc3ncnc(N4CCOCC4)c23)cc1 | -7.17% (inactive) | -6.12 | – | –
16 | Cc1cccn2c(=O)nc(SCC(=O)NCc3ccccc3)nc12 | 14.2% [at 0.0737 µM] (inactive) | 26.3 | – | –
17 | O=S(=O)(/N=C(\c1ccccc1F)N1CCCCC1)c1ccccc1 | -4.68% (inactive) | -0.464 | – | –
18 | O=C(CCS(=O)(=O)c1ccccc1)Nc1ncc([N+](=O)[O-])s1 | – | -3.6 | 4.61 µM (active) | –
19 | CN1CCN(S(=O)(=O)c2ccc(NC(=O)c3ccc(Br)s3)cc2)CC1 | 18.6% (inactive) | -9.91 | – | –
20 | CSc1nnc(C)c(=O)n1COC(=O)COc1ccc(Cl)cc1 | 8.1% (inactive) | 11.4 | – | –
21 | CC(C)Oc1cccc(C(=O)C2CCCN(C(=O)c3ccsc3)C2)c1 (centres undefined) | – | -18.6 | 18.4 µM (active) | –
22 | Cc1cc(C(=O)Nc2c(C)nn(Cc3ccc(Cl)cc3)c2C)no1 | -9.5% (inactive) | -17.6 | – | –
23 | Cc1ccccc1NC(=O)CSc1ccc(-c2ccco2)nn1 | 6.34% (inactive) | -9.57 | – | –
24 | CN(C)C(CNC(=O)CN1C(=O)NC2(CCc3ccccc32)C1=O)c1ccco1 (centres undefined) | 13% (inactive) | 6.97 | – | –
25 | COc1ccc(OC)c(Nc2nc3nonc3nc2N2CCCC(C)C2)c1 (centres undefined) | 10.9% (inactive) | 7.7 | – | –

Row | Structure (SMILES) | lipid storage change, negative = inhibition | cell number change [%] | Potency | outcome
26 | Cc1nc(SCC(=O)N(C)Cc2ccco2)c2c(C)c(C)sc2n1 | 14.1% (inactive) | -25.2 | – | –
27 | Cc1ccc(NC(=S)N/C(=N/S(=O)(=O)c2ccccc2)c2ccccc2)cc1 | – | – | – | inactive
28 | COc1ccc(N(CC(=O)N2CCN(Cc3ccc4c(c3)OCO4)CC2)S(C)(=O)=O)cc1OC | 0.719% (inactive) | 14.4 | – | –
29 | CC(=O)Nc1ccc(S(=O)(=O)Nc2nccc(C)n2)cc1 | 5.67% (inactive) | 1.57 | – | –
30 | O=C(O)c1ccc(CSc2nnc(-c3ccco3)o2)cc1 | – | – | 1.84 µM (active) | –
31 | COc1ccc(N(C)S(=O)(=O)c2cccc(C(=O)Nc3nc(C)c(C(C)=O)s3)c2)cc1 | – | – | 1.16 µM (active) | –
32 | COc1ccc(N(C(=O)CNC(=O)c2cccs2)C(C(=O)NC2CCCC2)c2cccnc2)cc1 (centres undefined) | -7.37% (inactive) | 3.7 | – | –
33 | C=CCNC(=O)/C(=C\c1ccc([N+](=O)[O-])cc1)NC(C)=O | – | – | – | inactive
34 | COCCNC(=O)C1CCN(S(=O)(=O)c2ccccc2)CC1 | -7.72% (inactive) | -5.9 | – | –
35 | CC1CN(c2nc3ccccc3nc2SCC(=O)Nc2ccc(F)cc2)CC(C)O1 (centres undefined) | – | 22.5 | 20.6 µM (active) | –
36 | Cc1ccc(OCCCCNC2CCCCC2)c(C)c1 | – | – | – | inactive
37 | Cc1cc(C)nc(SCC(N)=O)n1 | – | 14.6 | – | inactive
38 | COC(=O)c1ccc(COC(=O)c2cnccn2)cc1 | -2.39% (inactive) | 9.29 | – | –
39 | CN1CCN(c2ccccc2NC(=O)c2ccc(-c3ccc(Cl)c(Cl)c3)o2)CC1 | – | – | – | inactive
40 | O=C(CN1CCN(S(=O)(=O)c2ccccc2[N+](=O)[O-])CC1)Nc1ccc(N2CCOCC2)cc1 | 17.1% (inactive) | 26.6 | – | –
41 | O=C(Nc1cccc(C(F)(F)F)c1)c1cccnc1N1CCCC1 | – | – | – | inactive
42 | COCCCNC(NC(=O)c1ccc(Cl)cc1)C(Cl)(Cl)Cl (centres undefined) | -10.7% (inactive) | 18.7 | – | –
43 | O=C1NC2(Nc3ccccc31)C(=O)Nc1ccc(Br)cc12 (centres undefined) | -0.023% (inactive) | -0.207 | – | –
44 | Oc1ccc(Br)cc1/C=N/N1CCN(Cc2cccc3ccccc23)CC1 | 1.32% (inactive) | 17 | – | –
45 | COc1ccc(-c2ccc3c(c2)S(=O)(=O)c2cccc(C(=O)O)c2C3=O)cc1OC | – | 0.722 | – | inactive
46 | CN(C(=O)c1ccc(Cl)c(S(=O)(=O)N2CCOCC2)c1)c1ccccc1C(=O)O | – | -5.89 | 0.82 µM (active) | –
47 | Cc1ccc(CNC(=O)C(NS(=O)(=O)c2cccs2)C(C)C)cc1 (centres undefined) | 20.5% (inactive) | 20.4 | – | –
48 | Cc1ccc(NC(=O)c2cn(CCC#N)nc2-c2cccs2)c([N+](=O)[O-])c1 | -1.84% (inactive) | -4.62 | – | –
49 | CS/C(=N/S(=O)(=O)c1ccc(C)cc1)c1ccccc1 | 19.1% (inactive) | -26.1 | – | –
50 | C=CCn1c(SCc2ccc3c(c2)OCO3)nc2scc(-c3ccco3)c2c1=O | 34.4% (inactive) | -2.61 | – | –
